The record followed here is the supplement of paper PMC10127200.

What all share (assay): Euclidean distance of Cell Painting phenotypic profile (signed KS, 77 features) to DMSO centroid (dimensionless distance); 5 or 10 uM (library dependent); higher = stronger phenotypic change vs DMSO (phenoactivity)
Common to all, as to settings: 48 h

One assay has as its system 786-O. The method, boiled down: (§1)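 Harmony extracted 77 features from 20X confocal images (9 fields/well) of stained cells, scoring each as a signed Kolmogorov-Smirnov statistic against same-plate vehicle wells. The cells, five cancer lines and a healthy fibroblast line, had received library compounds for 48 h at 10 or 5 uM depending on library, with 0.1% DMSO final. Phenoactivity is the Euclidean distance from each plate-position-corrected, correlation-weighted, top-dose replicate-averaged profile to the median vehicle profile.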

For the next assay, the system named is A549. The method, boiled down: as §1
In another assay the test system is DU145. The procedure, abridged: as §1
The next assay has as its system FB. The procedure, abridged:
as §1

For a further assay, the system named is HEPG2. The method, boiled down: as §1
The test system of the next assay is OVCAR4. The method, boiled down: as §1

With `O=C1C(N(CO)C(=O)NCO)N(CO)C(=O)N1CO` (stereo not drawn) [Diazolidinyl urea], the Euclidean distance worked out at 0.723 with 786-O; 0.505 with A549; 1.01 with DU145; 0.783 with FB; 0.465 in the assay on HEPG2; 0.927 with OVCAR4.

Consider `OC[C@H]1O[C@@H](O[C@@H]2[C@@H](CO)OC(O)(CO)[C@H]2O)[C@H](O)[C@@H](O)[C@H]1O` (mixture of isomers) [Lactulose], for which the Euclidean distance amounted to 1.29 in the assay with 786-O; 0.822 in the assay on A549; 0.75 in the assay on DU145; 0.999 with FB; 1.43 in the assay on HEPG2; 1.7 in the assay on OVCAR4.

Consider `COc1cc(N2CCC(N)CC2)ccc1Nc1ncc(Cl)c(-c2c[nH]c3ccccc23)n1`, for which the Euclidean distance with 786-O was determined as 2.97; with A549 it was 3.34; in the assay with DU145, 2.4; in the assay on FB, 4.05; in the assay with HEPG2, 2.56; in the assay with OVCAR4, 2.07.

With `CN(Cc1cnc2nc(N)nc(N)c2n1)c1ccc(C(=O)N[C@@H](CCC(=O)O)C(=O)O)cc1` [Methotrexate], the Euclidean distance in the assay with 786-O was 1.77; with A549 it was 3.08; in the assay on DU145, 1.05; with FB, 0.72; in the assay with HEPG2, 1.55; with OVCAR4, 2.57.

For `O=C(Cn1cnnn1)N[C@@H]1C(=O)N2C(C(=O)O)=C(CSc3nncs3)CS[C@H]12` [Ceftezole sodium], the Euclidean distance with 786-O amounted to 0.633; in the assay with A549, 1.39; in the assay with DU145, 1.36; in the assay on FB, 0.846; in the assay on HEPG2 it was 0.929; with OVCAR4, 0.929.

Turning to `C[C@@H]1O[C@@H](Oc2c(-c3ccc(O)c(O)c3)oc3cc(O)cc(O)c3c2=O)[C@H](O)[C@H](O)[C@H]1O` [Quercitrin], the Euclidean distance came to 1.05 in the assay with 786-O; 1.14 in the assay on A549; 0.64 in the assay with DU145; 1.09 with FB; 0.738 with HEPG2; 0.915 in the assay on OVCAR4.

For `Cc1cn([C@H]2O[C@@H](CO)[C@H](O)[C@H]2F)c(=O)[nH]c1=O` [Clevudine], the Euclidean distance with 786-O came out at 1.08; in the assay with A549, 0.649; with DU145 it was 1.79; with FB it was 0.837; in the assay on HEPG2, 0.504; with OVCAR4 it was 1.03.

For the compound `CC(C)Cc1ccc(C(C)C(=O)O)cc1` (stereo not drawn) [Ibuprofen], the Euclidean distance was determined as 0.948 in the assay on 786-O; 0.452 in the assay on A549; 0.996 in the assay on DU145; 0.827 with FB; 0.86 with HEPG2; 0.689 with OVCAR4.

In the case of `c1ccc(-c2[nH]ncc2-c2ccnc3ccccc23)nc1`, the Euclidean distance in the assay on 786-O was determined as 0.643; in the assay on A549, 0.916; with DU145, 0.92; with FB, 1.27; in the assay with HEPG2 it was 1.24; in the assay on OVCAR4 it was 0.931.

For the compound `CC1=C(/C=C/C(C)=C/C=C/C(C)=C\C(=O)O)C(C)(C)CCC1` [Isotretinoin], the Euclidean distance was determined as 1.68 in the assay with 786-O; 1.11 with A549; 1.24 in the assay on DU145; 1.94 in the assay on FB; 1.63 in the assay on HEPG2; 1.46 in the assay on OVCAR4.

Consider `Cc1ncc([N+](=O)[O-])n1CCO` [Metronidazole], for which the Euclidean distance came to 0.797 in the assay on 786-O; 0.775 in the assay with A549; 0.948 in the assay with DU145; 1.08 in the assay with FB; 0.943 with HEPG2; 1.6 in the assay on OVCAR4.

With `COc1cccc(OC)c1C(=O)OCc1cc(O)ccc1O[C@@H]1O[C@H](CO)[C@@H](O)[C@H](O)[C@H]1O` [Curculigoside], the Euclidean distance in the assay with 786-O is 0.665; with A549, 0.731; in the assay with DU145 it was 0.819; in the assay on FB it was 0.662; with HEPG2 it was 0.446; in the assay with OVCAR4, 1.36.

With `COC(=O)N[C@@H](C)CNc1nccc(-c2cn(C(C)C)nc2-c2cc(Cl)cc(NS(C)(=O)=O)c2F)n1`, the Euclidean distance in the assay with 786-O was 2.13; in the assay with A549, 1.78; with DU145 it was 1.47; with FB it was 2.67; in the assay on HEPG2, 3.02; with OVCAR4, 1.86.

Take `NCCCS(=O)(=O)O` [Homotaurine]: the Euclidean distance in the assay on 786-O came to 1.14; with A549, 1.27; with DU145, 0.97; with FB, 0.97; in the assay with HEPG2 it was 0.248; with OVCAR4 it was 1.36.

As for `C#Cc1cccc(Nc2ncnc3cc4c(cc23)OCCOCCOCCO4)c1` [Icotinib], the Euclidean distance in the assay with 786-O came out at 1.83; in the assay with A549 it was 1.46; in the assay with DU145, 1.62; in the assay with FB, 1.18; in the assay with HEPG2 it was 1.35; in the assay with OVCAR4, 1.32.

With `Cc1ccccc1-c1cc(N2CCN(C)CC2)ncc1N(C)C(=O)C(C)(C)c1cc(C(F)(F)F)cc(C(F)(F)F)c1` [Netupitant], the Euclidean distance in the assay with 786-O was found to be 1.35; in the assay with A549 it was 0.761; with DU145, 0.595; with FB, 0.999; in the assay with HEPG2, 1.23; in the assay on OVCAR4, 1.4.

Consider `CN[C@@H]1[C@@H](O)[C@@H](O[C@@H]2[C@@H](O)[C@H](O[C@H]3O[C@H](CN)[C@@H](O)[C@H](O)[C@H]3O)[C@@H](N)C[C@H]2NC(=O)[C@@H](O)CN)OC[C@]1(C)O` [Isepamicin Sulphate], for which the Euclidean distance in the assay on 786-O turned out to be 1.12; with A549 it was 0.946; with DU145 it was 0.819; in the assay on FB it was 1.14; with HEPG2 it was 0.94; with OVCAR4, 1.65.

As for `CCN[C@H]1CN(CCCOC)S(=O)(=O)c2sc(S(N)(=O)=O)cc21` [Brinzolamide], the Euclidean distance worked out at 1.5 in the assay on 786-O; 1.1 in the assay with A549; 1.06 in the assay with DU145; 1.48 with FB; 0.663 in the assay on HEPG2; 2.07 in the assay on OVCAR4.

On to `CC(C)C[C@H](NC(=O)[C@H]1O[C@@H]1C(=O)O)C(=O)NCCCCN=C(N)N`, for which the Euclidean distance was 1.31 in the assay on 786-O; 1.07 in the assay on A549; 1.07 in the assay with DU145; 1.02 in the assay with FB; 0.615 in the assay on HEPG2; 1.09 in the assay on OVCAR4.

Take `CC(=O)[C@H]1CC[C@H]2[C@@H]3CC=C4C[C@@H](O)CC[C@]4(C)[C@H]3CC[C@]12C` [Pregnenolone]: the Euclidean distance was found to be 1.29 in the assay on 786-O; 1.07 in the assay with A549; 0.872 in the assay on DU145; 1.07 with FB; 0.703 in the assay on HEPG2; 1.03 in the assay on OVCAR4.

For the compound `O=C(O)c1ccccc1` [Benzoic Acid], the Euclidean distance in the assay on 786-O was 1.39; in the assay on A549 it was 1.16; in the assay on DU145, 1.58; in the assay with FB it was 0.886; with HEPG2, 1.6; in the assay with OVCAR4 it was 0.868.

In the case of `CC(C)=CCC/C(C)=C/CC/C(C)=C/CCC(=O)OC/C=C(\C)CCC=C(C)C` [Gefarnate], the Euclidean distance in the assay on 786-O turned out to be 0.868; in the assay on A549, 0.898; in the assay on DU145, 0.637; in the assay on FB it was 1.09; in the assay on HEPG2, 0.64; with OVCAR4, 0.606.

For the compound `COc1ccc2[nH]c([S@@+]([O-])Cc3ncc(C)c(OC)c3C)nc2c1` [Esomeprazole Sodium], the Euclidean distance in the assay with 786-O came out at 1.75; with A549 it was 1.36; in the assay on DU145 it was 1.05; in the assay with FB it was 0.915; in the assay with HEPG2 it was 1.26; with OVCAR4, 1.34.
